# Measurements taken from PubChem BioAssay AID435001 (Southern Research Specialized Biocontainment Screening …, 2010).
# Active and inactive are the calls of the source. How the calls were made is not given here.
# Molecular target: Large T antigen (Simian virus 40) (UniProt P03070)
# Assay: SV40 TAg ATPase inhibitors, biochemical, ADP-Hunter, purified TAg, synthesized compounds (AID 435001)
# Chain of Large T antigen (Simian virus 40) (P03070 whole entry, looked up): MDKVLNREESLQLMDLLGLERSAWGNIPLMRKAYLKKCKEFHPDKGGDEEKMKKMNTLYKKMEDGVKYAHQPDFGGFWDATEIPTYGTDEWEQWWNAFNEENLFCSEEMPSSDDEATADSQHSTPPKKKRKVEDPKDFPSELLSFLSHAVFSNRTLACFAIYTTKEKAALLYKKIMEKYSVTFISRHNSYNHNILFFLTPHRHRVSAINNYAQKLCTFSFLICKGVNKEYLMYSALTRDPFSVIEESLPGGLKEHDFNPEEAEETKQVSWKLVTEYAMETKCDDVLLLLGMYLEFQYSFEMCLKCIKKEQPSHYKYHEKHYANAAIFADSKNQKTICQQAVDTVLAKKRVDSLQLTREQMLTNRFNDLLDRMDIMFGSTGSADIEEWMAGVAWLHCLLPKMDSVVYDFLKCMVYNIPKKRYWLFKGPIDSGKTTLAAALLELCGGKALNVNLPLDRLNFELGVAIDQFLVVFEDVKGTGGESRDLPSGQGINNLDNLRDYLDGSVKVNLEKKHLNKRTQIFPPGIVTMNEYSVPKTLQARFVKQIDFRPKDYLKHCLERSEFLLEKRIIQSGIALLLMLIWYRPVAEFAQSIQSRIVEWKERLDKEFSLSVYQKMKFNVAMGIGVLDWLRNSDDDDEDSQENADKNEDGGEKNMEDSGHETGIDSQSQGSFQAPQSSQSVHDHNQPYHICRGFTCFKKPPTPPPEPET
row,Structure (SMILES),outcome
1,COc1ccc(C2(c3ccc(OC)cc3)CC2)cc1,inactive
2,COc1ccc(C(C)(C)c2ccc(OC)cc2)cc1,inactive
3,COc1ccc(C(C)(O)c2ccc(OC)cc2)cc1,inactive
4,C=C(c1ccc(OC)cc1)c1ccc(OC)cc1,inactive
